# BAZ2B inh: blocks human BAZ2B; Q9UIF8; AlphaScreen BAZ2B-H3K14Ac peptide displacement; Potency, µM (highest dose often 114 µM), without a hit: at the highest dose activity change, negative = inhibition, actives largely listed as inhibitors; actives 4.4% (n = 360,000); AID 504333; also: % is scaled to controls: 0 for no effect and ±100 for the full control effect; nearly all actives have a fitted effect of over 60% in size
#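 BAZ2B (50 nM) with biotin-H3(5-23)K14Ac peptide (50 nM) in PBS pH 7.4, 0.01% Tween-20, preformed 30 min, then compound 30 min at room temperature; top concentration 110uM. AlphaScreen streptavidin donor/nickel chelate acceptor beads (10 ug/mL final), 20 min dark, signal read.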
# Sfp inh: inhibitors of Bacillus subtilis Sfp phosphopantetheinyl transferase; Biochemical Sfp PPTase activity, qHTS; actives 3.5% (n = 310,000); Potency, µM, without a hit: largest response in the series, negative = inhibition, usual class: inhibitors; Q9F4F7;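 also: the enzyme is Sfp with the accession as filed and its product quenches rhodamine fluorescence; 0% = enzyme reaction without inhibitor and -100% = no enzyme wells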
#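 Buffer: 50 mM Hepes-Na pH 7.6, 10 mM MgCl2, 0.01% Nonidet P-40, 0.01% BSA. Enzyme 15 nM, pre-exposed to compound 15 min; substrates then added and fluorescence change tracked over 30 min.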
# HP1b chromo inh: HP1-beta chromodomain-methylated histone interaction inhibition; P83916; AlphaScreen HP1-beta / biotin-H3K9me3 peptide binding; Potency, µM (highest dose often 114 µM), without a hit: top-dose activity change, negative = inhibition, actives largely listed as inhibitors; actives 0.56% (n = 390,000); AID 540317; also: nearly all actives have a fitted effect of over 70% in size
# Target sequence (P83916 whole entry, looked up): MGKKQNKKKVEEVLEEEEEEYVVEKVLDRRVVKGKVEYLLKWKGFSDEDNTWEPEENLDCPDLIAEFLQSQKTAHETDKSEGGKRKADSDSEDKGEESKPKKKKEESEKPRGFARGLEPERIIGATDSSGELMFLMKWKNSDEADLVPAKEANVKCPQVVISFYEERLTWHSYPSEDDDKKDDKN
#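 Compound inhibition of the preformed complex between 50 nM HP1-beta and 50 nM biotinylated H3K9me3 peptide was read by AlphaScreen. Buffer was PBS pH 7.4 with 0.01% Tween-20. Incubations ran 30 min at room temperature, with 10 ug/mL donor/acceptor beads.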
# G9a block: inhibitors of human histone lysine methyltransferase G9a; Q96KQ7; G9a H3K9 monomethylation, AlphaScreen, 2 h; Potency, µM (top dose mostly 102 µM), inactives show top-dose activity, negative = inhibition, most hits filed as inhibitors; actives 8.8% (n = 350,000); also: % is scaled to controls: 0 for no effect and ±100 for the full control effect; nearly all actives have a fitted effect of over 75% in size
# Target sequence (Q96KQ7 913-1193 limits assumed): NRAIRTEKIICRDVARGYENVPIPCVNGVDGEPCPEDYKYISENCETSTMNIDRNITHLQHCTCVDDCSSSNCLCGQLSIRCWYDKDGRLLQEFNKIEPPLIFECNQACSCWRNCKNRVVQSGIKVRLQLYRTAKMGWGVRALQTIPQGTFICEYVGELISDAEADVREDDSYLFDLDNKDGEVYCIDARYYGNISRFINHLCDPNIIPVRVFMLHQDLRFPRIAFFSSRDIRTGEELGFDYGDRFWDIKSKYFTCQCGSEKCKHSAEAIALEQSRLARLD
#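 Enzyme 20 nM + cpd, 15 min RT; add b-H3K9 pep 500 nM / SAM 20 uM; 2 h RT; anti-H3K9me1 Ab 0.5 ug/mL + SA donor / anti-rabbit acceptor beads 20 ug/mL each, 10 min; AlphaScreen read.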
# JMJD2A Tudor: blocks the human JMJD2A Tudor domain. O75164. AlphaScreen JMJD2A-Tudor / H3K4me3 peptide binding. Potency, µM (top dose mostly 114 µM), without a hit: top-dose activity change, negative = inhibition, usual class: inhibitors. actives 4.4% (n = 390,000); also: % is scaled to controls: 0 for no effect and ±100 for the full control effect; nearly all actives have a fitted effect of over 50% in size
# L3MBTL1 block: L3MBTL1 (human) inhibition. Q9Y468. AlphaScreen L3MBTL1–H3K9me1 peptide binding. Potency, µM (doses to about 57.1 µM), without a hit: top-dose activity, negative = inhibition, hits mostly inhibitors. actives 0.66% (n = 230,000). AID 485360; also: % is scaled to controls: 0 for no effect and ±100 for the full control effect; nearly all actives have a fitted effect of over 60% in size
#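 L3MBTL1 50 nM + b-AHA-H3(1-15)K9me1 75 nM, 30 min RT; compound added, 30 min RT; streptavidin donor/Ni-chelate acceptor beads 10 ug/mL each final, 30 min RT dark; AlphaScreen read.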
# Numbers without * were called inactive; ? = inconclusive; · = no result given; ! = a repeat was not active; [ ] = another dose, or the depositor's remark. Most compounds without a hit are left out; they make up all but 12% or so of the library. Calls follow the shape of the dose curve; as a rule, active = well fitted curve in the direction sought with a large enough effect; inconclusive = small, poorly fitted or top-dose-only effect, or another doubt; inactive = no such curve, though single readings can be large; an effect the other way counts as inactive or inconclusive. Potency is read from the fitted curve at half-maximal effect.
SMILES,BAZ2B inh,Sfp inh,HP1b chromo inh,G9a block,JMJD2A Tudor,L3MBTL1 block
O=C(Nc1ccc(N2CCCCC2)cc1)c1cncc(Br)c1,?,5.5%,5.2%,79.4µM*,-22.9%,-7.6%
Cc1cccn2c(=O)c3cc(C#N)c(=N)n(CCN4CCOCC4)c3nc12,50.1µM*,6.2%,0.6%,19.5%,6.9%[11.4 µM],·
Cc1noc(C)c1S(=O)(=O)N1CCCC(C(=O)Nc2ccc(C(C)C)cc2)C1 (configuration not stated),·,·,15.6%,-5.2%[59 µM],-17.7%,·
CC(NS(=O)(=O)c1ccccc1)C(=O)NC1CCCC1 (configuration not stated),-2.0%,-7.1%,34.2%,60.8%,-17.9%,·
[O-][n+]1cccc2cccc(O)c21,·,·,5.1%[57 µM],·,-14.5%,·
CCOc1ccc(N2CC(=O)N/C2=N\c2nc(C)cc(C)n2)cc1,-5.4%,-3.6%,25.4%,56.2µM*,?,4.8%
COc1ccc(Cl)cc1NC(=O)CSc1nc(-c2ccccc2)c2ccccc2n1,-1.2%,·,39.8%,-12.3%[59 µM],-11.3%,·
Cc1cccc(-c2nc(S(=O)(=O)c3ccc(Cl)cc3)c(N3CCCCCC3)o2)c1,?,·,-17.7%,?,-25.4%,·
COc1ccc(OC)c(NC(=O)N2CCN(S(=O)(=O)c3ccc4c(ccn4C)c3)CC2)c1,?,·,-10.9%[57 µM],-31.9%[59 µM],?,·
COc1ccc(C(=O)Nc2ccncc2)cc1OC,5.5%,-9.0%,21.5%,-11.4%[12.7 µM],-11.0%,·
O=C(CNC(=O)c1ccccc1)NCC1COc2ccccc2O1 (configuration not stated),-4.5%,13.3%,25.8%,1.0%[59 µM],-1.9%,·
CCNc1nc(NCC)n2c(SCC(=O)Nc3cc(OC)ccc3OC)nnc2n1,5.7%,·,2.4%,8.8%[0.501 µM],-21.4%,-5.0%
COC(=O)[C@@]1(Cc2ccc(OC)cc2)[C@H]2c3cc(C(=O)N4CCCC4)n(Cc4ccc(C)o4)c3C[C@H]2CN1C(=O)c1ccccc1,39.8µM*,?,·,79.4µM*,·,-7.7%
CC1=NN(c2ccccc2)C(=O)/C1=C/C=C/c1ccccc1,7.94µM*,-3.3%,31.6µM*,5.01µM*,8.91µM*,?
O=C(c1ccc(COc2ccccc2Br)cc1)N1CCCCC1,16.6%,-22.7%,87.9%,4.2%[59 µM],79.4%,·
Cn1c(SCC(=O)NNC(=O)Cc2ccccc2)nc2ccccc2c1=O,-7.4%,-18.1%,-11.2%,15.8%,22.4µM*,7.6%
COc1cccc(CN2CC34CC(c5ccc(C(C)=O)cc5)C(CC3S2(=O)=O)O4)c1 (configuration not stated),·,6.3%,37.6%,·,-11.0%,·
COc1cc(OC)cc(-n2nnc(-c3nc(-c4ccccc4Cl)no3)c2N)c1,-14.1%,·,29.7%,-9.2%[59 µM],1.1%,·
COc1cccc(C2C(C#N)=C(N)N(N(C)C)C3=C2C(=O)CCC3)c1 (configuration not stated),3.2%,-3.9%,34.6%,-3.4%,-16.0%,·
CC(=O)NS(=O)(=O)c1ccc2c(c1)C(=O)c1cc(S(=O)(=O)NC(C)=O)ccc1-2,-9.9%,14.5%,2.4%,9.4%[0.501 µM],-5.0%,0.4%[2.29 µM]
OC(c1ccccn1)C(O)c1ccccn1 (configuration not stated),·,·,-11.4%,·,50.1µM*,·
Cc1ccc(CNC(=O)c2cccnc2)cc1,·,·,34.0%,·,-14.3%,·
COc1cccc(CN2CCNC(=O)C2CC(=O)N(C)C2CCCCC2)c1 (configuration not stated),-19.9%,10.8%,31.5%,50.1µM*,-13.6%,·
CCOc1ccc2c(c1)-c1c(ssc1=S)C(C)(C)N2,10µM*,-27.9%,?,10µM*,25.1µM*,·
CCCCN(CCCC)S(=O)(=O)c1ccc(NC(=O)c2c(-c3ccccc3)noc2C)cc1,1.8%,·,35.3%,4.0%[59 µM],-11.7%,·
SMILES,BAZ2B inh,Sfp inh,HP1b chromo inh,G9a block,JMJD2A Tudor,L3MBTL1 block
CCCCn1c(=O)[nH]c(=O)c2c1nc(-c1ccc(-c3ccccc3Br)o1)n2CC,-8.7%,14.1µM*,15.6%,10µM*,-18.8%,-5.8%
COc1ccc(NS(=O)(=O)c2ccc(OC)c3ccccc23)cn1,6.7%,-14.8%,?,-37.1%,79.4µM*,30.7%
CCOC(=O)c1c(N)sc(N)c1C(=O)OCC,50.1µM*,?,8.91µM*,3.16µM*,?,-8.2%
Nn1cc(Br)c(=O)[nH]c1=O,·,-26.1%,·,41.7%[59 µM],·,·
Cc1ccc([N+](=O)[O-])cc1NC(=O)c1ccc(CSc2ccccc2)cc1,-4.8%,31.6µM*,25.3%,?,-11.7%,-9.4%
COc1ccccc1N1CCN(C(=O)NC23CC4CC(CC(C4)C2)C3)CC1,-15.5%,12.6%,24.5%,79.4µM*,-13.8%,-3.4%
COc1ccc(OC)c(CNC(=O)CCCn2nc(C)c3c(C)n(-c4ccc(C)cc4)nc3c2=O)c1,-17.8%,·,19.7%,-7.8%[59 µM],-15.5%,·
Cc1ccc(NC(=S)N(CCCN2CCOCC2)Cc2ccco2)cc1Cl,-38.3%,-17.0%,-10.3%,-15.2%,-31.0%,-4.5%
N[C@H](CO)C(=O)O,·,-3.6%,·,11.9µM*!,·,·
N=C1/C(=C\c2ccc(Br)o2)C(=O)N=C2SC(CC(=O)N3CCOCC3)=NN12,50.1µM*,2.1%,22.7%,12.9%[12.7 µM],89.1µM*,·
COc1ccc(-c2nn(-c3ccccc3)cc2CNCc2cccnc2)c(F)c1,-15.3%,-9.7%,27.9%,·,-15.8%,-5.2%
CS(=O)(=O)N(CC(=O)NCc1ccco1)c1ccc(OCc2ccccc2)cc1,70.8µM*,?,?,·,?,5.8%
CCNc1ccc(S(N)(=O)=O)cc1[N+](=O)[O-],-5.7%,4.3%,-1.5%,3.55µM*,0.0%,11.0%
COc1ccccc1NC(=O)CN1CCN(CC(=O)Nc2ccc(OCc3ccccc3)cc2)CC1,-34.2%,6.2%,1.8%,35.5µM*,-26.8%,1.3%
CCOc1ccccc1NC(=O)Cn1c(=O)nc(-c2ccccc2F)c2cc(Cl)ccc21,-8.4%,·,10.1%,6.1%[59 µM],-7.0%,·
CCCCCCCCCCOC(=O)NC1CCS(=O)(=O)C1 (configuration not stated),-0.3%,-0.4%,47.1%,21.8%,6.2%,·
CCN(CC)C(=O)Oc1ccc2c(c1)O/C(=C\c1ccco1)C2=O,39.8µM*,?,-18.6%,25.1µM*,?,·
COc1ccc(NS(=O)(=O)c2cccc(C(=O)NNC(=O)NCCCl)c2)cc1,-49.7%,0.5%,21.5%,50.1µM*,-26.3%,-19.5%
CN(Cc1ncc[nH]1)C(=O)CC1C(=O)NCCN1Cc1c(F)cccc1Cl (configuration not stated),-9.0%,?,33.5%,-9.0%,-6.2%,2.2%
